Data from PubChem BioAssay AID624377 (The Scripps Research Institute Molecular Screening Center, 2012).
The whole screen tested about 360,000 compounds, of which about 680 (0.19%) were called active. Rule as the data show it: active = inhibition above about 25%; inactive = the rest. Many of the other results were omitted from the sample, so actives are more common in it than they were.

Biological target: Arf-GAP with SH3 domain, ANK repeat and PH domain-containing protein 1 (Homo sapiens) (UniProt Q9ULH1)
Sequence (Q9ULH1 325-724 limits assumed): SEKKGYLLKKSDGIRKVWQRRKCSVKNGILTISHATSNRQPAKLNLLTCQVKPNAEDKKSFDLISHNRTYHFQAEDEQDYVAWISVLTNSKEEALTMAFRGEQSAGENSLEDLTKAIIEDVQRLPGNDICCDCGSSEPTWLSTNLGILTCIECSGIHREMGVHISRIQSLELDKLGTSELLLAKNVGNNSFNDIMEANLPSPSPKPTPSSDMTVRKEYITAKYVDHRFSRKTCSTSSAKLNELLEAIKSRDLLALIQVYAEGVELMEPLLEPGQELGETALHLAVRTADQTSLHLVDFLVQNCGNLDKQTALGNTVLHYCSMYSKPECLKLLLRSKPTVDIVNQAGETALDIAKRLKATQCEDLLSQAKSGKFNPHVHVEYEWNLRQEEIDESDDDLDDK
Assay: blockers of ASAP1-stimulated ARF1 GTP hydrolysis – biochemical, fluorescence polarization, primary screen (AID 624377);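 also: 0% = vehicle with enzyme and substrate and 100% = no enzyme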
Details: GDP FP detection, at 16.5 µM, active compounds read high

inhibition, active:
c1ccc(-c2cc(-c3nnc4sc(-c5ccccn5)nn34)[nH]n2)cc1 28.1%
Cc1ccc2nc(SCC(=O)N3CC(C)OC(C)C3)nc(=O)n2c1 (stereo not drawn) 40.7%
CC(=O)c1cccc(-c2cnc3c(NC=O)cc(-c4ccc(N5CCN(C)CC5)cc4)cn23)c1 39.8%
O=C(NC1=CC(=O)c2ccccc2C1=O)c1ccccc1 26.4%
COC(=O)c1ccc(NCC(=O)c2ccccc2)cc1 24.7%

inhibition, inactive:
COc1ccc(C2=CN(Cc3ccccc3)C(c3ccc(OC)cc3)CC2=O)cc1 (stereo not drawn) 12.3%
CC(=O)Nc1cccc(-c2cc(NC(C)=O)c3ncc(-c4ccccc4)n3c2)c1 -3.7%
Nc1c(-c2cccc(Cl)c2)cnn1-c1cccc([N+](=O)[O-])c1 3.08%
COc1ccc(C(CNC(=O)c2cccc(NS(=O)(=O)c3ccc(C)c(F)c3)c2)N2CCCC2)cc1 (stereo not drawn) -8.53%
Cc1cc(OC(=O)NCCc2ccc(F)cc2)ccc1F -5.01%
O=S(=O)(c1cccs1)N1CCCc2nc(-c3ccc(Br)cc3)ccc21 0.45%
COC(=O)c1cc2c(c3c4ccccc4n(S(=O)(=O)c4cccc(C)c4)c13)C(=O)N(Cc1ccccc1)C2 -7.05%
CC(C)[C@H]1COCCS(=O)(=O)N1Cc1ccccc1-c1cccc2c1sc1ccccc12 -8.72%
N#Cc1ccc(OCCCN2CCC(C(O)(c3ccccc3)c3ccccc3)CC2)c(F)c1 12.3%
CCOC(=O)CNC(=O)N(C)[C@H]1C[C@H]2c3[nH]c4c(-c5ccc6c(c5)OCO6)cccc4c3CCN2C(=O)[C@H]1[C@H](C)O -4.88%
Cc1ccc2nc(SCC(=O)N3CCN(c4ccccc4)CC3)nc(=O)n2c1 14.1%
CCOc1cc(/C=N/NC(=O)c2ccncc2)cc(Br)c1O -12.7%
COc1cccc(CNC(=O)[C@H]2CCCN2C(=O)[C@H]2CCCN2C(=O)c2cc(F)cc(F)c2)c1 6.55%
COCCCNC(=O)C[C@H]1C[C@@]2(C(=O)OC)C(=C[C@H](C(C)(C)C)O[C@@H]2C)N(Cc2ccc3c(c2)OCO3)C1=O -0.04%
C[C@H](O)[C@@H]1C(=O)N2CCc3c([nH]c4c(-c5ccc6c(c5)OCO6)cccc34)[C@@H]2C[C@@H]1N(C)C(=O)c1ccco1 -3.66%
O=C1Nc2ccccc2C1=NN=Cc1ccco1 1.27%
COC(=O)[C@]1(Cc2ccccc2)NC=C(C(=O)c2ccccc2)[C@@H]1c1cccc(OC)c1 -16.7%
COc1cccc(CNC(=O)[C@H]2CCCN2C(=O)[C@H]2CCCN2C(=O)C2CCCCC2)c1 -4.66%
CCOc1ccccc1C(=O)N1CCC[C@@H]1C(=O)N1CCC[C@H]1C(=O)NCc1ccccc1 -4.19%
CCCCNc1cccc2c1S(=O)(=O)N[C@@H](C)CO2 5.97%
COC(=O)C1=C(C)N(Cc2cccc(C(F)(F)F)c2)C(=NCc2ccccc2)NC1c1ccccc1C(F)(F)F (stereo not drawn) 11.8%
COc1cc(Nc2nc3ccc(Cl)cc3n3cnnc23)cc(OC)c1OC -7.78%
COC(=O)[C@]12C[C@H](CC(=O)NCc3cccc(C(F)(F)F)c3)C(=O)N(Cc3ccc4c(c3)OCO4)C1=C[C@H](COCc1ccccc1)O[C@@H]2C 2.38%
C[C@H]1CN([C@@H](C)CO)C(=O)CCCn2nncc2CO[C@@H]1CN(C)C(=O)Nc1ccc(N2CCN(C)CC2)cc1 6.23%
COC(=O)C1=C(C)N(Cc2ccc(C(F)(F)F)cc2)C(=NCc2ccc(C(F)(F)F)cc2)NC1c1cccc(Cl)c1 (stereo not drawn) 1.4%
COC(=O)c1cc2c(c3c4cc(F)ccc4n(S(=O)(=O)c4ccccc4)c13)C(=O)N(Cc1ccccc1OC)C2 -0.6%
CC(C)CNc1cccc2c1S(=O)(=O)N[C@H](C)CO2 -1.48%
COc1ccc(NC(=O)CSc2nnnn2-c2cccc(OC)c2)cc1 3.21%
COC(=O)C1=C(C)NC(=S)NC1c1ccc(OC)cc1 (stereo not drawn) 3.47%
CC[C@H](NC(=O)[C@H](Cc1ccccc1)NC(=O)[C@H]1O[C@@H](n2cnc3c(=O)[nH]c(N)nc32)[C@H](O)[C@@H]1O)c1ccccc1 3.49%
O=C(NS(=O)(=O)c1cccs1)[C@H]1O[C@@H](n2ccc(=O)[nH]c2=O)[C@H](O)[C@@H]1O -0.42%
C[C@@H](CN1C2=NC[C@@H](Cc3ccccc3)N2C[C@H]1Cc1ccc(O)cc1)NC(=O)CCC1CCCCC1 -1.15%
Cc1ccc(N)cc1CN1CCN(c2ncc(Cc3ccccc3)cn2)CC1 12%
CCOC(=O)Cn1c2c(n(-c3ccc(F)cc3)c1=O)C=C(c1ccccc1)[C@@H](C)C(C(=O)N(C)C1CCCCC1)=C2 -1.25%
CCc1ccc(C2=CC(=O)CC(C)(C)C2=O)cc1 -7.16%
O=S1(=O)c2c(cccc2N2CCCCC2)O[C@H](COCc2ccccc2)CN1C1CC1 -0.37%
COc1cccc(-c2cc(NC(C)=O)c3ncc(-c4cccc(C(C)=O)c4)n3c2)c1 -0.92%
CN[C@H]1C[C@H]2c3[nH]c4c(-c5ccccc5)cccc4c3CCN2C(=O)[C@H]1[C@H](C)O -4.1%
Nc1ccn([C@@H]2O[C@H](C(=O)N[C@H]3CCCCNC3=O)[C@@H](O)[C@H]2O)c(=O)n1 -4.12%
CCOC(=O)N1CCN(C(=O)C[C@H]2C[C@@]3(C(=O)OC)C(=C[C@H](C4CCCC4)O[C@@H]3C)N(Cc3ccccc3)C2=O)CC1 -6.46%
C=CCN1C(=O)N(Cc2ccccc2)c2ccccc2S1(=O)=O 10.9%
COC(=O)C1=C(C)N(Cc2cccc(C(F)(F)F)c2)C(=NCc2cccc(C(F)(F)F)c2)NC1c1ccccc1C(F)(F)F (stereo not drawn) 4.19%
COc1cccc(CC(=O)N2CCN(C(=O)C(=O)c3cccc(C(F)(F)F)c3)CC2)c1 3.01%
